TcdB GH inh – TcdB glycohydrolase inhibition. 350,000 tested, 0.24% active. AID 652162. inhibition, % at 9.99 µM. TcdB glycohydrolase enzymatic assay, plate reader
PrPC surface inh – reduces human prion protein on the cell surface. inhibition, % at 13.8 µM. cell surface PrPC, TR-FRET read-out. 370,000 tested, 0.43% active. P04156; in the data active = inhibition above about 24%; note: 0% = median of the test wells and 100% = reference compound wells
Y pestis TopoI – blocks Yersinia pestis topoisomerase I activity. activity, % at 10 µM. Y. pestis Topo-I cleavage product accumulation, plate reader. 360,000 tested, 0.064% active; in the data active = activity above about 50%, passing the limit was not always enough
GDH-TPI counter-1 – GDH-TPI coupled enzyme inhibition counter-screen; inhibition, % at 4.8 µM; 360,000 tested, 1.2% active; GDH-TPI coupled enzyme counterscreen, NADH absorbance; AID 588335; in the data active = inhibition above about 30%;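 note: 0% = DMSO wells and 100% = wells lacking the enzyme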
Mtb FBA inh – inhibits M. tuberculosis FBA enzyme | purified M. tuberculosis FBA, fluorescence read-out | inhibition, % at 1 µM | 360,000 tested, 2.3% active; in the data active = inhibition above about 27%;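 note: 0% = vehicle and 100% = reference inhibitor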
Mtb FBA confirm – confirmation of M. tuberculosis fructose-bisphosphate aldolase inhibitors | purified M. tuberculosis FBA, fluorescence read-out | AID 651616 | shares compounds with Mtb FBA inh | 5,600 tested, 78% active | inhibition, % at 1 µM; in the data active = inhibition above about 27%;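 note: 0% = vehicle wells and 100% = reference inhibitor wells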
GDH-TPI counter-2 – inhibits GDH-TPI coupling enzymes, flagging Mtb FBA hits. GDH-TPI coupled enzyme counterscreen, fluorescence. AID 652141. inhibition, % at 1 µM. 5,600 tested, 81% active. shares compounds with Mtb FBA inh
An asterisk follows results filed as active; x = not tested or not shown; + = active, no number. Compounds with a hit are over-represented: about 3.2% of the library has one in this group of screens. Cut-off read from the data, not from the text of the source, unless noted: active = inhibition above about 10%; inactive = the rest.

SMILES	TcdB GH inh	PrPC surface inh	Y pestis TopoI	GDH-TPI counter-1	Mtb FBA inh	Mtb FBA confirm	GDH-TPI counter-2
Cc1cccc(C(=O)N(C)c2nnc(-c3ccncc3)s2)c1	1	-1	4	6	0	x	x
O=C(C[C@H]1CC[C@H]2[C@@H](COC[C@H](O)CN2S(=O)(=O)c2ccc(Cl)cc2)O1)NCCN1CCCCC1	0	x	x	x	x	x	x
CC1CCCCN1Cc1c(O)ccc2c(=O)c(-c3ccc(Br)cc3)coc12 (stereo unspecified)	-1	-13	17	16	42*	+	164*
COC(=O)c1ccc(C(=O)OC)c(NC(=S)N2CCN(C)CC2)c1	1	-2	-1	9	33*	198*	174*
O=C(NN1C(=O)C2C3C=CC(C3)C2C1=O)c1ccccc1 (stereo unspecified)	0	-5	-1	4	77*	1	-3
O=C(c1cccn2c(=O)c3cc(Cl)ccc3nc12)N1CCOCC1	x	-22	1	18	45*	-3	-4
COC(=O)C1=CN(Cc2ccccc2)C=C(C(=O)OC)C1c1ccc(OC)c(OC)c1	2	-7	-3	9	3	x	x
O=Cc1cn(CCC(=O)O)nc1-c1cccc(Br)c1	x	-3	-9	-4	2	x	x
C[C@@H](NC(=O)C[C@H]1CC[C@@H](NC(=O)C2CCC2)[C@@H](CO)O1)c1ccccc1	-8	x	x	x	x	x	x
O=C(C[C@H]1CC[C@@H]2[C@H](COC[C@H](O)CN2Cc2ccccc2F)O1)NCc1ccccc1F	0	x	x	x	x	x	x
Cc1ccc(S(=O)(=O)N2CCCC2C(=O)Nc2nccs2)cc1 (stereo unspecified)	x	-1	1	10	3	x	x
COc1cc2oc(=O)ccc2cc1[C@@H](O)[C@@H]1OC(C)(C)OC1(C)C	1	7	0	13	29*	79*	40*
COc1ccc2c(COC(=O)CCS(=O)(=O)c3ccc(C)cc3)cc(=O)oc2c1	1	2	6	9	107*	30*	26*
Cn1cnc(S(=O)(=O)N2C[C@@H](O)COC[C@H]3O[C@@H](CC(=O)NCc4cccc(F)c4)CC[C@@H]32)c1	1	x	x	x	x	x	x
CC(C)C(=O)Nc1cccc(-c2nc3ncccc3o2)c1	-5	3	1	7	35*	158*	125*
CC(C)N1CC(O)=C(c2nc3ccccc3c(=O)[nH]2)C1=N	x	4	3	10	44*	+	170*
CN(C)c1ccc(/C=N\NC(=O)CC#N)cc1	1	-4	1	35*	30*	12	3
CCCCCCCCN1[C@@H](CC(=O)O)c2cc(C(F)(F)F)ccc2S1(=O)=O	0	-4	15	12	-2	x	x
C[C@H](CO)N1C[C@H](C)[C@H](CN(C)Cc2ccc3c(c2)OCO3)Oc2cc(-c3cccc(C(=O)N(C)C)c3)ccc2S1(=O)=O	-1	x	x	x	x	x	x
Cc1ccc(-c2cc(C(=O)OCC(=O)Nc3cc(C)on3)c3ccccc3n2)c(C)c1	x	-1	-2	9	103*	58*	50*
COc1ccc(C2=NN3C(C2)c2ccccc2OC3c2cccs2)cc1 (stereo unspecified)	-1	-1	-4	4	60*	28*	23*
C[C@@H]1CN([C@H](C)CO)C(=O)Cc2cc(NC(=O)NC3CCCCC3)ccc2O[C@H]1CN(C)Cc1ccc(C(=O)O)cc1	-1	x	x	x	x	x	x
COc1cccc(C(=O)COc2ccc3c(C)c(Cc4ccccc4)c(=O)oc3c2)c1	0	-1	-4	6	7	x	x
COc1ccc(N=Cc2c(O)cc(C)oc2=O)cc1	1	4	5	14	0	x	x
Cc1ccc(S(=O)(=O)Nc2ccc3c(c2)C(=O)N([C@H](C)CO)C[C@@H](C)[C@@H](CN(C)Cc2ccc(C(=O)O)cc2)OCCCC[C@@H](C)O3)cc1	-1	x	x	x	x	x	x
SMILES	TcdB GH inh	PrPC surface inh	Y pestis TopoI	GDH-TPI counter-1	Mtb FBA inh	Mtb FBA confirm	GDH-TPI counter-2
CN1CCN(C(=O)C2=C[C@@H](c3ccc4c(c3)OCO4)C[C@@H](OCCCCO)O2)CC1	0	x	x	x	x	x	x
C[C@@H]1CN([C@@H](C)CO)C(=O)c2cc(NS(C)(=O)=O)ccc2O[C@@H](C)CCCCO[C@@H]1CN(C)C(=O)Nc1ccc(F)cc1	1	x	x	x	x	x	x
Nc1cc(Cl)ccc1C(=O)OCC(=O)NC(=O)NCc1ccccc1	x	13	-2	4	30*	63*	49*
COc1ccc(NC(=O)N(C)C[C@@H]2Oc3ccc(NS(C)(=O)=O)cc3CC(=O)N([C@H](C)CO)C[C@H]2C)cc1	0	x	x	x	x	x	x
C[C@H](CO)N1C[C@H](C)[C@@H](CN(C)S(C)(=O)=O)Oc2ncc(C#CC3CC3)cc2C1=O	1	x	x	x	x	x	x
CC1(C)Cc2nc(N3CCOCC3)c(C#N)cc2CO1	x	-14	-6	-3	49*	37*	35*
CCc1c(C)c(C#N)c2nc3ccccc3n2c1NC	1	6	3	4	3	x	x
COc1ccc2oc3ccccc3c(=O)c2c1	-1	1	7	10	101*	+	+
CNC(=O)C1Cc2c(-c3ccc4c(c3)OCO4)ccnc2O1 (stereo unspecified)	0	10	7	6	60*	97*	77*
CCNC(=S)N1CCc2cc(OC)c(OC)cc2C1COc1ccccc1OC (stereo unspecified)	0	-1	9	-5	38*	+	+
Fc1cccc(NC(=S)NNc2c3ccccc3nc3ccccc23)c1	20*	-1	-8	10	50*	187*	132*
Cc1c(C)n2c(SCC(=O)NC3CCCCC3)nnc2[nH]c1=O	1	-6	8	4	32*	-3	-4
Cc1ccc(-c2cc(-c3ccccc3)cc(-c3ccccc3)[n+]2-c2ccccc2C(=O)O)cc1	0	1	7	16	54*	10	3
CCn1c(SC(=O)NC2CCCCC2)nnc1-c1cccs1	x	6	11	16	46*	-2	0
COCC#Cc1ccc2c(c1)O[C@H](CN(C)C(=O)Nc1ccccc1F)[C@H](C)CN([C@@H](C)CO)S2(=O)=O	-3	x	x	x	x	x	x
Cc1oc2c(c(C)cc3oc(=O)c(CC(=O)NCCCO)c(C)c32)c1C	0	0	4	8	20	x	x
Cc1c(C)c2ccc(OCC(=O)N(C)C3CCS(=O)(=O)C3)c(C)c2oc1=O (stereo unspecified)	1	0	-8	8	89*	71*	64*
